The record followed here is article PMC7862700, “An all-to-all approach to the identification of sequence-specific readers for epigenetic DNA modifications on cytosine”.

Holding throughout (test): DAPPL (digital affinity profiling via proximity ligation, sequencing); 10 mM Tris-HCl pH 7.5, 50 mM NaCl, 1 mM DTT, 4% glycerol, room temperature, 30 min; GST-TFs on glutathione beads, 16-mer random dsDNA library, 0.1% formaldehyde crosslink after washing; high values mean tight binding
One experiment concerns the target T1, FLI1 (Homo sapiens, UniProt Q01543 1-452).
T1 sequence: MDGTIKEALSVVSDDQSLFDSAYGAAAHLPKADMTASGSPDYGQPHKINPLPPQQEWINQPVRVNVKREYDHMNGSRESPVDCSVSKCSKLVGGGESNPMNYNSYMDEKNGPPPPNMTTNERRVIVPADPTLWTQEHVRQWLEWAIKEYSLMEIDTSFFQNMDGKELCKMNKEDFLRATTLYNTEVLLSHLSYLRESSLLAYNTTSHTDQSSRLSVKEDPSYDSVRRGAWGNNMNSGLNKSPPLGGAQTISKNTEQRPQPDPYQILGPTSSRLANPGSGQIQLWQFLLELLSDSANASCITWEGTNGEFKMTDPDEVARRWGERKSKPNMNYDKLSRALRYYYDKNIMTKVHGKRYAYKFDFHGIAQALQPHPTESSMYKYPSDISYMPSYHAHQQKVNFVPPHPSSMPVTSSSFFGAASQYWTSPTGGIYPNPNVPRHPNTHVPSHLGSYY
Particulars: protein: recombinant; tags: N-terminal GST; dsDNA, one strand shown. The method in brief: (§1)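 In yeast, human transcription factors were expressed with a GST fusion, then pulled down on glutathione beads and given DNA barcodes. Pooled with a tag-only sample, they were exposed to 200 nmole of a 16-mer random double-stranded DNA library (Tris/NaCl/DTT/glycerol buffer, room temperature, 30 min), washed, crosslinked with 0.1% formaldehyde, proximity-ligated using BsaI/T4 ligase for 1 h at 37 °C, PCR-amplified and read on an Illumina NextSeq500. Each hexamer's frequency of reads for a factor, divided by the matching frequency for the tag-only sample, gives the binding signal.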

For a further experiment, the target named is T2, ELK1 (Homo sapiens, UniProt P19419 1-428).
T2 sequence: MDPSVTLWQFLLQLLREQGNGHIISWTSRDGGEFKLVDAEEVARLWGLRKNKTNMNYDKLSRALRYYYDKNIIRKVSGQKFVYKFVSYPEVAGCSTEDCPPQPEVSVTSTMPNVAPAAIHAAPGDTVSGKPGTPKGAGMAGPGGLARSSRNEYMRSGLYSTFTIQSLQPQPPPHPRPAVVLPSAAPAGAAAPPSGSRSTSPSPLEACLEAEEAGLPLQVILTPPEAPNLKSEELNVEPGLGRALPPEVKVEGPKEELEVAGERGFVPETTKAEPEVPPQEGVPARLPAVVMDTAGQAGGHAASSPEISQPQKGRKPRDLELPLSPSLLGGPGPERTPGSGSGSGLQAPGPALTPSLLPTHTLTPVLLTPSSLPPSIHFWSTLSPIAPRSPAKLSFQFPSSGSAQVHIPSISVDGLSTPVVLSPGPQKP
Conditions: protein: recombinant; tags: N-terminal GST; dsDNA, one strand shown. The method in brief:
as §1

The next experiment deals with T3, GABPA (Homo sapiens, UniProt Q06546 1-454).
T3 sequence: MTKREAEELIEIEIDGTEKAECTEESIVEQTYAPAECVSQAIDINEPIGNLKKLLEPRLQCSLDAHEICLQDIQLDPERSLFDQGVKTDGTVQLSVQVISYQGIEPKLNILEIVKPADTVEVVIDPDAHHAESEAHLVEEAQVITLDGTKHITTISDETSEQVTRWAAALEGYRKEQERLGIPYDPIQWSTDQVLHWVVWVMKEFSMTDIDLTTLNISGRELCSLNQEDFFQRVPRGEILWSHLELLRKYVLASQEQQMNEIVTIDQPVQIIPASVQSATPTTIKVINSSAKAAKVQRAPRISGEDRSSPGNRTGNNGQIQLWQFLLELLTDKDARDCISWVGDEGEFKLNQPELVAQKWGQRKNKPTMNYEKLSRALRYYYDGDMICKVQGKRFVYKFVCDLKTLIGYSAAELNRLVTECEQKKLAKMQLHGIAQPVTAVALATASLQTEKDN
Conditions: protein: recombinant; tags: N-terminal GST; dsDNA, one strand shown. The method in brief: as §1

The target of another experiment is T4, ERG (Homo sapiens, UniProt P11308 1-479).
T4 sequence: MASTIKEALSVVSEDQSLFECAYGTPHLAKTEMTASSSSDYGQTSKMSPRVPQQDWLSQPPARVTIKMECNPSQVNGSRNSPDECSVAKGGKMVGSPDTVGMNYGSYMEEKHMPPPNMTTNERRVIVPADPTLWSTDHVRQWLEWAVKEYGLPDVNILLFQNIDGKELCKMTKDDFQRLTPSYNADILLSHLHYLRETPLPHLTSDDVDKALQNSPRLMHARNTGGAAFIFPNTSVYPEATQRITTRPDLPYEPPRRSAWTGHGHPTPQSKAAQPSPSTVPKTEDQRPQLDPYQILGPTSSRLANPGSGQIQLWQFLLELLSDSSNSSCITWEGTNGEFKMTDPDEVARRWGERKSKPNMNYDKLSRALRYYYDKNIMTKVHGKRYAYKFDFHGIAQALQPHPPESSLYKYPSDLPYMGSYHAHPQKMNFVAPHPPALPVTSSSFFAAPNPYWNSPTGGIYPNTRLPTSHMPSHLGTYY
Particulars: protein: recombinant; tags: N-terminal GST; dsDNA, one strand shown. The method in brief:
as §1

The target of the next experiment is ELF1 (Homo sapiens, UniProt P32519 1-619). Conditions: protein: recombinant; tags: N-terminal GST; dsDNA, one strand shown. Summed up: as §1
For another experiment, the target named is T5, EHF (Homo sapiens, UniProt Q9NZC4 1-300).
T5 sequence: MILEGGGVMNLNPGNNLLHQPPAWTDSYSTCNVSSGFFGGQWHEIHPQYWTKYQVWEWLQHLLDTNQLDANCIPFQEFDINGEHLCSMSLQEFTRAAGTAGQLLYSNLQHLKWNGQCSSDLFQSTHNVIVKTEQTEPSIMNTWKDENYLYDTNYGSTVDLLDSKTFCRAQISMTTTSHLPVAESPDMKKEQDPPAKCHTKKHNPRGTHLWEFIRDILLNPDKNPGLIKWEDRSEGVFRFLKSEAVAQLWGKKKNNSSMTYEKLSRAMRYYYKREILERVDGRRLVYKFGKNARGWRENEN
Particulars: protein: recombinant; tags: N-terminal GST; dsDNA, one strand shown. Summed up: as §1

Another experiment concerns the target SPI1 (Homo sapiens, UniProt P17947 1-270). Conditions: protein: recombinant; tags: N-terminal GST; dsDNA, one strand shown. The method in brief: as §1
The target of a further experiment is SPIB (Homo sapiens, UniProt Q01892 1-262). Particulars: protein: recombinant; tags: N-terminal GST; dsDNA, one strand shown. Summed up: as §1
In another experiment the target is T6, ELK3 (Homo sapiens, UniProt P41970 1-407).
T6 sequence: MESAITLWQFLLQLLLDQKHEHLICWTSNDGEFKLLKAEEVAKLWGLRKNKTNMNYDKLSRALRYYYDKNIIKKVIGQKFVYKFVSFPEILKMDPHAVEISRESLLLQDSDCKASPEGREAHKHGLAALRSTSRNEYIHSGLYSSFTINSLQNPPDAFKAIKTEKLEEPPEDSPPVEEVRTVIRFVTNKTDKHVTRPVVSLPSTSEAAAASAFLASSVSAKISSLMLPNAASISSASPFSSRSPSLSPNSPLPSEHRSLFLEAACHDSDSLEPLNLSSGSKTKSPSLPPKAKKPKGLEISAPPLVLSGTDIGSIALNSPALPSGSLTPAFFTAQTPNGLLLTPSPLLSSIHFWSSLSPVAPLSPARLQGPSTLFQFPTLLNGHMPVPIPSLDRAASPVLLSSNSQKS
Particulars: protein: recombinant; tags: N-terminal GST; dsDNA, one strand shown. Summed up: as §1

Another experiment addresses T7, FEV (Homo sapiens, UniProt Q99581 1-238).
T7 sequence: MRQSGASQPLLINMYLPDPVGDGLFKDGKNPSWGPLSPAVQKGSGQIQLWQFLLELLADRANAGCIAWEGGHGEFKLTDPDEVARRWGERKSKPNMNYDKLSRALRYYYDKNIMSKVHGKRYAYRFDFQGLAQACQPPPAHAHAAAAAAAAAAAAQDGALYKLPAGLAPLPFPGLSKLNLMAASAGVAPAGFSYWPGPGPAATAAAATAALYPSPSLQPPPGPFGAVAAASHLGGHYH
Particulars: protein: recombinant; tags: N-terminal GST; dsDNA, one strand shown. The method in brief:
as §1

A further experiment concerns the target ETV5 (Homo sapiens, UniProt P41161 1-510). Conditions: protein: recombinant; tags: N-terminal GST; dsDNA, one strand shown. The method in brief:
as §1

The target in the next experiment is HSF1 (Homo sapiens, UniProt Q00613 1-529). Particulars: protein: recombinant; tags: N-terminal GST; chain copies: 3; dsDNA, one strand shown. The method in brief: as §1
The next experiment deals with T8, SPIC (Homo sapiens, UniProt Q8N5J4 1-248).
T8 sequence: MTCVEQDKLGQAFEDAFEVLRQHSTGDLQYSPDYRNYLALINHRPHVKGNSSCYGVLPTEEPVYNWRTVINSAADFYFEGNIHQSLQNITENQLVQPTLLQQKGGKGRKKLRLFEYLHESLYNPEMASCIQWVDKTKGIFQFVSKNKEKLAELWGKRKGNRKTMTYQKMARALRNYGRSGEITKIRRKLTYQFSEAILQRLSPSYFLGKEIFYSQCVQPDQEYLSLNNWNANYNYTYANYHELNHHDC
Conditions: protein: recombinant; tags: N-terminal GST; dsDNA, one strand shown. The method in brief: as §1

A further experiment addresses ELF4 (Homo sapiens, UniProt Q99607 1-663). Conditions: protein: recombinant; tags: N-terminal GST; dsDNA, one strand shown. Summed up:
as §1

Another experiment concerns the target T9, ELK4 (Homo sapiens, UniProt P28324-2 1-405).
T9 sequence: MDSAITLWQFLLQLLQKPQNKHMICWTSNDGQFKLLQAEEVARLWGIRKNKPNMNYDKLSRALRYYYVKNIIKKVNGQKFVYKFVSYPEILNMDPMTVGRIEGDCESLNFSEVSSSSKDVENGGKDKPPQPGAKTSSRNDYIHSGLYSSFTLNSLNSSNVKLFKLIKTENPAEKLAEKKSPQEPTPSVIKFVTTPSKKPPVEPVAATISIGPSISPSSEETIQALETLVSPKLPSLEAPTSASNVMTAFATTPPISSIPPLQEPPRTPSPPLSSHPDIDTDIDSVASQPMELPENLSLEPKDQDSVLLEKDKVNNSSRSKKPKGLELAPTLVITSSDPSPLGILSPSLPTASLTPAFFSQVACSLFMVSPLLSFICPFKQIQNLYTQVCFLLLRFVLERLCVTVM
Conditions: protein: recombinant; tags: N-terminal GST; dsDNA, one strand shown. Summed up:
as §1

A further experiment addresses T10, ETV2 (Homo sapiens, UniProt O00321 1-342).
T10 sequence: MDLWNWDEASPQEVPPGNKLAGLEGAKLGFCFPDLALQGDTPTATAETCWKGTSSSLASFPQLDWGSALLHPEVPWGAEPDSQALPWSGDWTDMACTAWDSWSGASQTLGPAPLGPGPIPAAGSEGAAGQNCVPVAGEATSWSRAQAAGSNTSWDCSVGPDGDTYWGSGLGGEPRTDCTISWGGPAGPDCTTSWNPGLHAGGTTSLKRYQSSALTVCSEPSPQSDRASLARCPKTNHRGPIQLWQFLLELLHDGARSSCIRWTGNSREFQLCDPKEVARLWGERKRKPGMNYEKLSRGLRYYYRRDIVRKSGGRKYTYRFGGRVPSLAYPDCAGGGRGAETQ
Particulars: protein: recombinant; tags: N-terminal GST; dsDNA, one strand shown. Summed up:
as §1

A further experiment concerns the target T11, ELF3 (Homo sapiens, UniProt P78545 1-371).
T11 sequence: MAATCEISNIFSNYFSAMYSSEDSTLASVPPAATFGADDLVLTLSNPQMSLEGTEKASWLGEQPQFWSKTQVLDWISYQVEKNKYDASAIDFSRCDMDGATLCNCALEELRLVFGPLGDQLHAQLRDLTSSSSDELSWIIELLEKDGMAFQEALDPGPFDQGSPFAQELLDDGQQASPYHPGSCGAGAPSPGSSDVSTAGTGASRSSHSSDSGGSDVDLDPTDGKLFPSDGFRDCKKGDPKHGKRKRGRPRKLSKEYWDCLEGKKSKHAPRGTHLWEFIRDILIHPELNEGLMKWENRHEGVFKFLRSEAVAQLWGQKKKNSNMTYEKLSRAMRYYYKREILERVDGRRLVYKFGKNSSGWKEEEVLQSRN
Particulars: protein: recombinant; tags: N-terminal GST; dsDNA, one strand shown. The method in brief:
as §1

In the next experiment the target is CRX (Homo sapiens, UniProt O43186 1-299). Conditions: protein: recombinant; tags: N-terminal GST; dsDNA, one strand shown. The method in brief:
as §1

The next experiment concerns the target ETV1 (Homo sapiens, UniProt P50549 1-477). Particulars: protein: recombinant; tags: N-terminal GST; dsDNA, one strand shown. Summed up: as §1

ETV1, sequence (P50549 whole entry): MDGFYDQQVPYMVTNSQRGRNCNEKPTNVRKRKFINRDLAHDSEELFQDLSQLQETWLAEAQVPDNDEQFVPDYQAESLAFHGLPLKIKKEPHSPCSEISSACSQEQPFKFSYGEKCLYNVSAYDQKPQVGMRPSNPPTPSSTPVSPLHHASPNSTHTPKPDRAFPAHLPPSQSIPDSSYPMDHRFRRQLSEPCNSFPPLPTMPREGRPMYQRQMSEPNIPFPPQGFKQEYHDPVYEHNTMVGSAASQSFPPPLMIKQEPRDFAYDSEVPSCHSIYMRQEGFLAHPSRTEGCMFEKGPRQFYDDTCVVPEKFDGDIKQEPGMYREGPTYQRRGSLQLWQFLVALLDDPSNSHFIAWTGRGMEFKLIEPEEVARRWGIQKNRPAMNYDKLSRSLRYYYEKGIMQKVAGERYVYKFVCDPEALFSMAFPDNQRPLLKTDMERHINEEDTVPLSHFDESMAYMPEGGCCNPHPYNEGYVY
ETV5, sequence (P41161 whole entry): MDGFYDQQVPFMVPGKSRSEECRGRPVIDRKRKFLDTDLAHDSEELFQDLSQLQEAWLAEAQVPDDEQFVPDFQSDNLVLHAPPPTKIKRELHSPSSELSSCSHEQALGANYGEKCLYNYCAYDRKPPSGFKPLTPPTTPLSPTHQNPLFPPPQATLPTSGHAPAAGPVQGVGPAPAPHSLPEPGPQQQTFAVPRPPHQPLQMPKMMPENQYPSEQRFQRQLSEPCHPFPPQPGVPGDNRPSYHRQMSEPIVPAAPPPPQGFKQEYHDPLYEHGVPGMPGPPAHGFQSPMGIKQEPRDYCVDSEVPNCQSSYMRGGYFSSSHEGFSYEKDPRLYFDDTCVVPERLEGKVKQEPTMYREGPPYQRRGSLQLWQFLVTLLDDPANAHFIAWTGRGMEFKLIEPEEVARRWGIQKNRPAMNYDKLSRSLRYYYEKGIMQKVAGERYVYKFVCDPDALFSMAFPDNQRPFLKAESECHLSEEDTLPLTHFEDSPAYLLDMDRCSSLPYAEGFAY
HSF1, sequence (Q00613 whole entry): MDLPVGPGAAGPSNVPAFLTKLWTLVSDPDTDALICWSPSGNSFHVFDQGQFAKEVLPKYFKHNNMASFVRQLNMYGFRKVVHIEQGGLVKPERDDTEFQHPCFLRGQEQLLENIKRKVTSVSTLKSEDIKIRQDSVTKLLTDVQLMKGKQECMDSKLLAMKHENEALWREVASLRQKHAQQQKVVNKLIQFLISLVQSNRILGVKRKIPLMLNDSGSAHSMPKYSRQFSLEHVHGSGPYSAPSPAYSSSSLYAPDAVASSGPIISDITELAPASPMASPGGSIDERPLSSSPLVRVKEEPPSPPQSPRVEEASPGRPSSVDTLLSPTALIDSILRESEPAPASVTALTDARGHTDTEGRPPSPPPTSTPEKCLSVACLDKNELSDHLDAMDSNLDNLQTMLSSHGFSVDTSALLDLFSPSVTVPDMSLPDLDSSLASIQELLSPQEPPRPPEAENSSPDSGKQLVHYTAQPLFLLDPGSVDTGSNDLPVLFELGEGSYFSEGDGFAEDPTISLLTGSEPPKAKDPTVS
ELF1, sequence (P32519 whole entry): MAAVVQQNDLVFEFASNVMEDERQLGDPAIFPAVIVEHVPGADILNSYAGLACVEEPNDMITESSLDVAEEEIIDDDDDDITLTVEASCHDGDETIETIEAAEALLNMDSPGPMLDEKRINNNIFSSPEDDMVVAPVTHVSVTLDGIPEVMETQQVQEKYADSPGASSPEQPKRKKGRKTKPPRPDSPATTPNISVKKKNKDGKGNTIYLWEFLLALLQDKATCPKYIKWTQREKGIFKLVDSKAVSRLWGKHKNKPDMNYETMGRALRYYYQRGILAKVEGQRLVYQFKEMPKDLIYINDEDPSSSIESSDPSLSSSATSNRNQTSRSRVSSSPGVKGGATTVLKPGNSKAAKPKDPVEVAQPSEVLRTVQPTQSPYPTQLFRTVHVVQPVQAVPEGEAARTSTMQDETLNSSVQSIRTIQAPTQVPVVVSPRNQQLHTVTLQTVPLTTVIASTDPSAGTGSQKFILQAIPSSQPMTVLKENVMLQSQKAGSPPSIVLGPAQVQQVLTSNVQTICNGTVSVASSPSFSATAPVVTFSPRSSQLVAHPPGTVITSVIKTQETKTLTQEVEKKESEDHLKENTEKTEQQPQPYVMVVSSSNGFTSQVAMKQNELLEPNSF
SPIB, sequence (Q01892 whole entry): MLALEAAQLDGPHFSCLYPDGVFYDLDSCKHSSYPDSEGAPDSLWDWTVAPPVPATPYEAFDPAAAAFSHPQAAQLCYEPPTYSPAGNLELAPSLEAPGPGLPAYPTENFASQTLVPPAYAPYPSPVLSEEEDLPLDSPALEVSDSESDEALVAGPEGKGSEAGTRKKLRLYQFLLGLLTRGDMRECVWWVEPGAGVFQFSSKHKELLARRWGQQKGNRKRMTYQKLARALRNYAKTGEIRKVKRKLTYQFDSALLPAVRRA
ELF4, sequence (Q99607 whole entry): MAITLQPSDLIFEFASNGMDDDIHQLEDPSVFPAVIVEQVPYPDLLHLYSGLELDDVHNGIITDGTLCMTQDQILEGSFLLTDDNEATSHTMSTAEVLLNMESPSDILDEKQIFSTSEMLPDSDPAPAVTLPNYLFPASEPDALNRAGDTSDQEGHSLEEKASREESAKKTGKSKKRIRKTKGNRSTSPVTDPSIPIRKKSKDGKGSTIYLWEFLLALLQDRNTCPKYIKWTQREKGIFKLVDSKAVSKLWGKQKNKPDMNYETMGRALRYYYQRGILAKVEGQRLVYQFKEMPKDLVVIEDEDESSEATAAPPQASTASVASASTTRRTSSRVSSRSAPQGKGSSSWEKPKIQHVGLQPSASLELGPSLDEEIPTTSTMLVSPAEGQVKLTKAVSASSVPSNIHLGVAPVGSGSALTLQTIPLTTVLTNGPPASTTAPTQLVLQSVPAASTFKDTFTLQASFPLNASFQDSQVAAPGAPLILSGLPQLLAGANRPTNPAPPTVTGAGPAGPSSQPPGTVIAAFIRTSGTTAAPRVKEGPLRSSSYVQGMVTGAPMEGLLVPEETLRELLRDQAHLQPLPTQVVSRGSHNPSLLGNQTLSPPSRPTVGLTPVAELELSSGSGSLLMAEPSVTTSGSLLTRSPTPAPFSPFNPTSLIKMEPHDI
CRX, sequence (O43186 whole entry): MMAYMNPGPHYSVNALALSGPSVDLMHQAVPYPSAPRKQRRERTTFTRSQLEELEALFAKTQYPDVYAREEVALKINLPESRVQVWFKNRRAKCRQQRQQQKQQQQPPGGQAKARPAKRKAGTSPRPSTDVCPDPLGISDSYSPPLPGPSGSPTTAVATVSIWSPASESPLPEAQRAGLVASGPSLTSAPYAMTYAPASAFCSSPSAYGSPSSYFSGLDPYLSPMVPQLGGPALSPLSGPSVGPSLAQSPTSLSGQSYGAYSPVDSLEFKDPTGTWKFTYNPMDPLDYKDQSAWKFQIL

On to ATTATC, for which the binding signal was 1.35 fold enrichment (6-mer frequency, TF over GST control) with FLI1; 1.35 fold enrichment (6-mer frequency, TF over GST control) with ELK1; 1.34 fold enrichment (6-mer frequency, TF over GST control) in the experiment with GABPA; 1.32 fold enrichment (6-mer frequency, TF over GST control) with ERG; 1.29 fold enrichment (6-mer frequency, TF over GST control) in the experiment with ELF1; 1.28 fold enrichment (6-mer frequency, TF over GST control) with EHF. Besides, the binding signal with SPI1 is 1.35 fold enrichment (6-mer frequency, TF over GST control); in the experiment with SPIB it was 1.27 fold enrichment (6-mer frequency, TF over GST control); with ELK3, 1.32 fold enrichment (6-mer frequency, TF over GST control); with FEV, 1.29 fold enrichment (6-mer frequency, TF over GST control); with ETV5, 1.26 fold enrichment (6-mer frequency, TF over GST control); with HSF1, 2.51 fold enrichment (6-mer frequency, TF over GST control). Further, the binding signal in the experiment with SPIC is 1.34 fold enrichment (6-mer frequency, TF over GST control); with ELF4, 1.32 fold enrichment (6-mer frequency, TF over GST control); with ELK4, 1.39 fold enrichment (6-mer frequency, TF over GST control); with ETV2, 1.38 fold enrichment (6-mer frequency, TF over GST control); with ELF3, 1.39 fold enrichment (6-mer frequency, TF over GST control); in the experiment with CRX, 3.86 fold enrichment (6-mer frequency, TF over GST control). Also, the binding signal with ETV1 is 1.31 fold enrichment (6-mer frequency, TF over GST control).
